RECQ1 inh: blocks DNA unwinding by human RECQ1 | P46063 | RECQ1 DNA unwinding, red fluorescence kinetic read | Potency, µM (series often up to 57.3 µM), for the others: at the highest dose activity, negative = inhibition, usual class: inhibitors | 0.54% of 240,000 active | AID 2549;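 further: plate controls were vehicle for no effect and no enzyme for full effect; nearly all actives have a fitted effect of over 30% in size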
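RECQ1T1 50 nM; forked duplex (20 bp + 30-nt ss tails) 200 nM, ATP 2 mM final; pH 8.0, 2 mM MgCl2, 2.5 ug/ml poly(dI-dC); 15 min compound preincubation; discontinuous kinetic read over 2 h at RT.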
GCN5L2 inh: blocks human GCN5L2 histone acetyltransferase | 0.21% of 390,000 active | GCN5L2 HAT assay, ThioGlo1 CoA-SH fluorescence | Potency, µM (highest dose often 58.9 µM), for inactives: at the top dose activity change, negative = inhibition, actives largely listed as inhibitors | AID 504327
Target sequence (Q92830 whole entry, looked up): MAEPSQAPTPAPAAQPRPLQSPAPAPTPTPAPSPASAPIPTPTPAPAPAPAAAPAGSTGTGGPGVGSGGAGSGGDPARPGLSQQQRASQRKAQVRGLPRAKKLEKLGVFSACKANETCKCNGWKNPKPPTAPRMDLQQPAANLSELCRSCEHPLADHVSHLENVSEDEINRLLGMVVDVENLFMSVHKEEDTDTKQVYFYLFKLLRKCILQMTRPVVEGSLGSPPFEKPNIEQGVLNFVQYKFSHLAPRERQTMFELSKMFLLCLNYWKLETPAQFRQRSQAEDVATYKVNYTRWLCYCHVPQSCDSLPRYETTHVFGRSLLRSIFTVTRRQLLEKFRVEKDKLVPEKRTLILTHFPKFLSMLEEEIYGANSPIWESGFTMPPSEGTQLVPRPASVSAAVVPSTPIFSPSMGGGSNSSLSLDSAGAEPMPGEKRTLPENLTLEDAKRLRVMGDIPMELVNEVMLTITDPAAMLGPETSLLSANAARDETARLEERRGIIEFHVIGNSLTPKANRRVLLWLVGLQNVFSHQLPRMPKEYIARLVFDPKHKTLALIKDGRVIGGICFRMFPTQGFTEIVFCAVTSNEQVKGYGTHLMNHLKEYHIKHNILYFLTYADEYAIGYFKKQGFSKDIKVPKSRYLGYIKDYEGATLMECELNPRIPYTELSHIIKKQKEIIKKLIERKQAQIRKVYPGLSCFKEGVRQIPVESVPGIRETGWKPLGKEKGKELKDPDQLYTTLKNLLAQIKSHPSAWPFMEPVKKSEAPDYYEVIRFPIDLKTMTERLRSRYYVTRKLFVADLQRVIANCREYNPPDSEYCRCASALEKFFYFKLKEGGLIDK
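qHTS, 1536-well. 20nM enzyme, pH 7.5 HEPES/EDTA/Tween-20 buffer; 15 min compound preinc., RT. Start: 75uM H3(1-25), 70uM AcCoA, 50uM ThioGlo1. Read Ex340/Em540 at t=0 (autofluorescence flag) and t=20 min.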
L3MBTL1 block: blocks human L3MBTL1; 0.66% of 230,000 active; Q9Y468; Potency, µM (highest dose often 57.1 µM), without a hit: top-dose activity, negative = inhibition, hits mostly inhibitors; AlphaScreen L3MBTL1–H3K9me1 peptide binding; further: nearly all actives have a fitted effect of over 60% in size
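L3MBTL1 (50 nM) pre-complexed 30 min with biotinylated H3(1-15)K9me1 peptide (75 nM), then compounds added for 30 min at room temperature; AlphaScreen streptavidin donor/nickel chelate acceptor beads (10 ug/mL final) read after 30 min dark incubation.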
JMJD2E inh: blocks human JMJD2E demethylase activity | JMJD2E catalytic domain, FDH-coupled NADH fluorescence (FDH is formaldehyde dehydrogenase) | AID 2147 | 1.6% of 230,000 active | Potency, µM (doses to about 57.1 µM), for the others: at the top dose activity change, negative = inhibition, hits mostly inhibitors; active means well fitted inhibition curve with a large enough effect, not every such curve was filed as active; inconclusive means small, poorly fitted or top-dose-only effect, or another doubt; inactive means no such curve, though single readings can be large or run the other way;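 further: 0% = wells with enzyme and -100% = buffer wells without enzyme; nearly all actives have a fitted effect of over 50% in size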
APE1 inh: blocks human APE1 abasic DNA cleavage | AID 2517 | Potency, µM (doses to about 65.8 µM), inactives show at the top dose activity change, negative = inhibition, actives largely listed as inhibitors | 0.35% of 350,000 active | P27695 | recombinant APE1, TAMRA/BHQ-2 abasic DNA cleavage fluorescence;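 further: plate controls were vehicle for no effect and reference inhibitor for full effect; nearly all actives have a fitted effect of over 55% in size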
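APE1 at 0.75 nM final was preincubated with compound 15 min at room temperature, then 50 nM double-stranded THF abasic-site substrate (5'-TAMRA/3'-BHQ-2) was added. Fluorescence (ex 525/em 598 nm) was read kinetically; third-minus-first read gave activity.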
BLM inh: inhibitors of human Bloom syndrome helicase BLM; P54132; recombinant BLM DNA unwinding, fluorescence dequenching; Potency, µM (highest dose often 56.1 µM), for the others: at the top dose activity change, negative = inhibition, usual class: inhibitors; 0.2% of 350,000 active; AID 2528;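 further: plate controls were vehicle for no effect and no enzyme for full effect; nearly all actives have a fitted effect of over 35% in size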
* marks the source's active call; other numbers are inactive results; i = inactive; ? = inconclusive; / = no result given; [ ] = remark or other dose. The entries come from a sample that favours hits as a whole. Unless noted, the call rests on the fitted dose curve; in most records, active means well fitted curve in the direction sought with a large enough effect; inconclusive means small, poorly fitted or top-dose-only effect, or another doubt; inactive means no such curve, though single readings can be large; an effect the other way counts as inactive or inconclusive. Unless noted, on the % scale 0 is the no-effect control and ±100 the full control effect; potency means the concentration at half of the fitted maximal effect.

SMILES | RECQ1 inh | GCN5L2 inh | L3MBTL1 block | JMJD2E inh | APE1 inh | BLM inh
Cc1ccc(NC(=O)CN2C(=O)N/C(=C/c3cc(C)n(-c4ccc(C(=O)O)cc4)c3C)C2=O)cc1 | 40µM* | ? | / | ? | ? | -6%
COc1cc(/C=N/NC(=O)CSc2cc(C)c(Br)cc2C)ccc1O | -1% | -3% | / | 6% | 4% | -3%
CCN(Cc1ccccc1)C(=O)Cc1c[nH]c2ccccc12 | / | 1% | / | / | 40% | -5%
CC(=O)NC1CCCN(O)C(=O)/C=C(\C)CCOC(=O)C(NC(C)=O)CCCN(O)C(=O)/C=C(\C)CCOC(=O)C(NC(C)=O)CCCN(O)C(=O)/C=C(\C)CCOC1=O (centres undefined) | -6% | 3% | 26% | 7.9µM* | -2% | -1%
Cc1cc(C(=O)O)ccc1N/C=C1\CCCC(C)C1=O (centres undefined) | i | -7% | / | -5% | -5% | 0%
NC(=O)c1cc[n+](CC2=C(C(=O)[O-])N3C(=O)[C@@H](NC(=O)Cc4cccs4)[C@H]3SC2)cc1 | / | / | / | / | -3%[21 µM] | /
O=C(N/N=C/c1c(O)ccc2ccccc12)c1ccc[n+](CCO)c1 | -8% | -7% | 35µM* | 32µM* | -6% | -1%
COc1ccc(OC)c(C2CC(=O)N3CN(c4ccccc4F)CSC3=C2C#N)c1 (centres undefined) | 14% | 8.9µM* | / | 2.2µM* | ? | 7%
Cc1cc(C)nc(/N=c2/ssnc2Cl)c1 | -2% | -6% | 1% | 0% | 2% | -2%
NC[C@@H]1O[C@H](c2ccccc2)Cc2c1ccc(O)c2O | -12% | -4% | / | 16µM* | -4% | 1%
COc1ccccc1C1=Nn2c(nnc2-c2ccccc2C)SC1 | 8% | / | / | / | -7% | -1%
COc1ccc2[nH]c(=O)c(CN(C3CCCCC3)C(c3nnnn3Cc3ccco3)C(C)C)cc2c1 (centres undefined) | 28µM* | -24% | ? | ? | -1% | -20%
O=C(NCc1ccccc1)c1c(O)c2ccccc2[nH]c1=O | / | -8% | 2% | / | 12% | -5%
CCCCNc1cc(C(=O)O)cc(S(N)(=O)=O)c1Oc1ccccc1 | -6% | ? | -3% | 25µM* | 10% | -8%
COc1cc(O)c(/C=N/NC(=O)c2ccncc2)c(OC)c1[N+](=O)[O-] | -6% | -14% | / | 22µM* | -7% | -4%
O=c1c(O[C@H]2O[C@@H](CO)[C@H](O)[C@@H](O)[C@@H]2O)c(-c2ccc(O)cc2)oc2cc(O)cc(O)c12 | / | -7% | -13% | / | 21µM* | /
Oc1ccc(C2C[C@H]3CC[C@@H]2C3)cc1O (some centres undefined) | / | -4% | / | / | -7% | -5%
Cc1ccc(C(=O)OCC(=O)NCc2ccccc2)cc1S(=O)(=O)N1CCCCC1 | / | -3% | 2% | / | -2% | /
CCOC(=O)N/N=C1/C[C@@H](O)[C@@H](O)[C@@H]2[C@@H]3C(=O)N(C(C)(C)C)C(=O)[C@H]3CC[C@H]12 | -5%[11.5 µM] | / | / | / | 12%[12.4 µM] | 3%[12.4 µM]
COc1cc(/C=C2\SC(c3ccc(C)cc3)=NC2=O)cc(OC)c1O | -18% | -9% | ? | ? | -2% | -11%
COC(=O)c1ccc2c(c1O)C(=O)c1ccccc1C2=O | -7% | 1% | / | 8% | -6% | -5%
CCCc1ccc(/C=C2\C(=O)c3ccccc3C(O)=C2C(=O)OCC)cc1 | i | ? | -18% | 18µM* | -2% | -12%
CO[C@H]1COC(=O)C/C=C\[C@@H](C)COC(=O)[C@H]2CCCN2C(=O)C/C=C\[C@H]1C | 16%[11.5 µM] | / | / | / | 15%[12.4 µM] | 2%[12.4 µM]
Cc1cc(C)cc(-n2c(SCC(=O)Nc3nnc(C)s3)nc3c([nH]c4ccccc43)c2=O)c1 | / | -7% | / | / | / | -4%
C/C(CCC(=O)OC[C@@H]1O[C@H](C#Cc2ccccc2)C=C[C@@H]1Oc1ccc(C)cc1)=N/O[C@@H](C)c1cn([C@H](CO)Cc2ccccc2)nn1 | -12%[11.5 µM] | / | / | / | ? | -5%[12.4 µM]
SMILES | RECQ1 inh | GCN5L2 inh | L3MBTL1 block | JMJD2E inh | APE1 inh | BLM inh
CC[C@]12c3[nH]c4cc(CCC(=O)N(C)C)ccc4c3CCN1C(=O)[C@@H](CC(=O)NCCCOC)C[C@@H]2C(=O)N1CCN(C(=O)C2CC2)CC1 | / | 1% | 26% | / | 21µM* | /
COc1cccc(Cn2ncc3c4sc(B(O)O)cc4n(C)c3c2=O)c1 | / | 6% | 2% | / | 9.5µM* | /
Oc1c(I)cc(Cl)c2cccnc12 | -12% | -6% | ? | 14µM* | -6% | -2%
COc1cccc(CNC(=O)c2ccc3oc(=O)n(Cc4ccccc4)c3c2)c1 | / | 15% | / | / | / | -6%
N#Cc1ccccc1S(=O)(=O)N1CCN(C(=O)c2cc3c(s2)CCC3)CC1 | / | -14% | ? | / | 5.3µM* | /
CC(C)(C)OC(=O)NS(=O)(=O)NCc1ccco1 | i | / | / | / | -1% | -1%
COc1ccc(NC(=S)Nc2ccc3nsnc3c2)cc1 | 14% | -14% | -6% | 3% | -1% | 4µM*
O=C(N=Nc1c(O)[nH]c2ccc([N+](=O)[O-])cc12)c1cc(-c2ccccc2Cl)nc2ccccc12 | 3% | -16% | -9% | 21% | 5% | 4µM*
COc1cccc(CS(=O)(=O)c2nnnn2-c2ccccc2)c1 | i | / | / | 2% | 0% | 1%
O=C(O)c1ccccc1-c1c2cc(Br)c(=O)c(Br)c-2oc2c(Br)c(O)c(Br)cc12 | 32µM* | 22µM* | / | / | ? | 28µM*
CCOC(=O)c1ccc2c(c1)N(C(CC)C(=O)Nc1ccccc1OC)C(=O)c1ccccc1S2 (centres undefined) | / | -3% | / | / | / | -7%
